{
  "source": "ChEMBL document CHEMBL3433997",
  "about": "“St. Jude Leishmania screening dataset” (2016)",
  "data": [
    {"target": "Glucose transporter (Leishmania mexicana) (UniProt O61059)", "assay": "ST_JUDE_LEISH: Cytotoxicity at 2uM final concentration against transgenic Leishmania Mexicana promastigotes LmGT2 that are glucose transport deficient and complemented with the L. Mexicana glucose transporter 2. Activity is measured by DNA content using SYBR green in vitro", "assay_type": "functional", "units": {"inhibition": "%"}, "values": [
      {"smiles": "CC(C)C[C@H](NC(=O)c1cc(-c2ccc(C(C)(C)C)cc2)no1)C(=O)O.CC(C)C[C@H](NC(=O)c1conc1-c1ccc(C(C)(C)C)cc1)C(=O)O", "inhibition": 0.84},
      {"smiles": "Cc1cc(N2CCN(C(=O)OC(C)(C)C)CC2)ccc1N", "inhibition": 7.39},
      {"smiles": "COc1cccc(NC(=O)Nc2cc(C)nc3ccccc23)c1", "inhibition": 2.43},
      {"smiles": "CC(C)CN1CCC(COc2ccc3ncn(-c4cc(O[C@H](C)c5ccccc5C(F)(F)F)c(C(N)=O)s4)c3c2)CC1", "inhibition": 60.6},
      {"smiles": "COc1ccc(-c2cccc(NC(=O)c3ccc(F)cc3)c2)cc1CNC(C)C", "inhibition": 3.19},
      {"smiles": "O=C1OC(c2ccccc2)(c2ccccn2)CN1C1CCN(Cc2cccn2-c2ccc(Cl)cc2)CC1", "note": "(stereo not given)", "inhibition": -0.08},
      {"smiles": "COc1ccc(C(=O)COc2cccc(/C=C/C(=O)O)c2)cc1OC", "inhibition": -0.23},
      {"smiles": "c1ccc(-c2ccc(-c3csc(Nc4ccncc4)n3)cc2)cc1", "inhibition": 1.13},
      {"smiles": "CN1CCN(Cc2cc3cc(NC(=O)/C=C/c4cccc(Cl)c4)ccc3s2)CC1", "inhibition": -0.14},
      {"smiles": "COc1cccc(C=NN=c2cc(C)[nH]c3ccccc23)c1", "inhibition": 3.02},
      {"smiles": "O=C(Nc1ccccc1)N(Cc1cccc(-c2cccc(CNCc3ccc4c(c3)OCO4)c2)c1)C1CCN(Cc2ccccc2)CC1", "inhibition": 2.79},
      {"smiles": "N#Cc1ccc(CN2CCCN(c3ccc(NC(=O)c4ccc(F)cc4)cc3)CC2)cc1", "inhibition": 0.81},
      {"smiles": "COc1ccccc1-n1c(SCC(=O)Nc2ccccc2F)nc2cccnc21", "inhibition": 2.25},
      {"smiles": "N#Cc1ccc2c(c1)CCN(CCC1CCC(NC(=O)c3cc4cccc([N+](=O)[O-])c4[nH]3)CC1)C2", "note": "(stereo not given)", "inhibition": 9.97},
      {"smiles": "O=C(Nc1ccccc1F)NC1CCN(c2ccnc(Nc3ccc(F)cc3)n2)C1", "note": "(stereo not given)", "inhibition": 0.81},
      {"smiles": "O=C(Nc1cccc(C(F)(F)F)c1)Nc1nc2ccc([N+](=O)[O-])cc2s1", "inhibition": 0.91},
      {"smiles": "CN(C)C(CNc1ncnc2cc(Cl)ccc12)Cc1ccccc1", "note": "(stereo not given)", "inhibition": 3.65},
      {"smiles": "CCC(=O)N1CCc2cc(Br)cc(S(=O)(=O)N3CC(C)CC(C)C3)c21", "note": "(stereo not given)", "inhibition": 3.73},
      {"smiles": "O=C(NCCN1CCC(c2ccncc2)CC1)c1cccc(Nc2nccc(Nc3ccc(Oc4ccccc4)cc3)n2)c1", "inhibition": -0.06},
      {"smiles": "CC(C)CCNC(=O)C1Cc2c([nH]c3cc(Br)ccc23)C2(CCN(Cc3ccccc3)CC2)N1", "note": "(stereo not given)", "inhibition": 14.8},
      {"smiles": "CCN(CC)Cc1cccc(-c2cc3c(-c4ccc(C(=O)O)c(C(C)C)c4)ccnc3[nH]2)c1OC", "inhibition": 7.3},
      {"smiles": "COCCNCc1ccc(-c2ccc(CNc3ccc4ncccc4c3)cc2)cc1", "inhibition": 1.36},
      {"smiles": "CCc1cn2c3c(cc(C(=O)N[C@@H](Cc4ccccc4)[C@H](O)CNC4CC4)cc13)N(CC)S(=O)(=O)CC2", "inhibition": 0.02},
      {"smiles": "CCN(CC1CCN(CC2(O)CCOCC2)CC1)c1cc(C)nc(Nc2ccc(Cl)cc2)n1", "inhibition": -0.02},
      {"smiles": "COc1ccc2ccccc2c1C=NN=c1cc(C)[nH]c2cc(C(F)(F)F)ccc12", "inhibition": 6.68},
      {"smiles": "COc1cc2ccccc2cc1OCCCN1CCN(CC(c2ccc(F)cc2)N2CCN(C(C)C)CC2)CC1", "note": "(stereo not given)", "inhibition": 2.29},
      {"smiles": "Cc1[nH]c(C)c(C(F)(F)F)c(=O)c1-c1ccc(Oc2ccc(OC(F)(F)F)cc2)cc1", "inhibition": 0.52},
      {"smiles": "Cc1cnc2ccc(NS(=O)(=O)c3ccc4c(Cl)cccc4c3)cc2c1N1CCNCC1", "inhibition": 1.37},
      {"smiles": "CCCC(C)Nc1nc(C)cc(N[C@@H](CC(C)C)C(=O)NCc2ccc(C)cc2)n1", "note": "(stereo not given in full)", "inhibition": 0.38},
      {"smiles": "OCCN1CCN(Cc2ccc(-c3cccc(-c4nc5cc(F)ccc5[nH]4)c3)cc2)CC1", "inhibition": 0.18},
      {"smiles": "Cc1cc(NC(=O)NCCN2CCC(NS(=O)(=O)c3cccc(Br)c3)C2)c2ccccc2n1", "note": "(stereo not given)", "inhibition": 0.42},
      {"smiles": "NC1CCN(Cc2ccc(-c3cccc(-c4nc5ccccc5[nH]4)c3)cc2)C1", "note": "(stereo not given)", "inhibition": 5.76},
      {"smiles": "COc1ccc2nccc([C@@H](O)CN3CCC(NCc4nc5cc(F)cc(F)c5[nH]4)CC3)c2c1", "inhibition": -0.63},
      {"smiles": "CN1CCN(c2cc3c(cc2Cl)CCN3C(=O)Cc2ccc(Cl)c(NC(=O)Nc3cccc(C#N)c3)c2)CC1", "inhibition": -0.22},
      {"smiles": "N#Cc1ccc(N[C@@H](CC2CCCCC2)C(=O)N[C@@H]2CCCc3ccccc32)c2ccccc12", "inhibition": 0.82},
      {"smiles": "O=C(NCCCCN1CCC(c2ccc3c(c2OCCO)CCCC3)CC1)c1ccc2oc(-c3ccc(C(F)(F)F)cc3)cc2c1", "inhibition": 2.18},
      {"smiles": "CC(=O)N(C)c1cccc(CNc2cc(C)nc(Nc3ccc(C)cc3)n2)c1", "inhibition": 0.91},
      {"smiles": "O=C(N[C@@H](Cc1ccccc1)C(=O)NCCN1CCCC1)c1ccc(O)c(-c2ccc(Cl)c(Cl)c2)c1", "inhibition": 6.16},
      {"smiles": "CN(C(=O)Nc1ccc(F)cc1)C1CCN(CCCCCNC(=O)/C=C/c2ccc(Cl)c(Cl)c2)CC1", "inhibition": 2.01},
      {"smiles": "O=C(Cn1c(CCc2cccc(F)c2F)nc(=O)c2cccnc21)N(Cc1ccc(-c2ccc(C(F)(F)F)cc2)cc1)C1CCN(C2CCSCC2)CC1", "inhibition": 0.42}
    ]}
  ]
}
